# The full ranking holds about 2,900 compounds; the median of “NF-kB SEAP reporter activity, fold change vs agonist alone” is about 0.99, and the highest 2% start at about 2.6. The sample as a whole holds a higher share of the highest values than the screen did.
# Legend:
# RAW-Dual [1] = test: NF-kB SEAP reporter activity, fold change vs agonist alone; higher = enhanced NF-kB activity
# Procedure, shortened: (§1)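 Cytotoxic wells were those whose IncuCyte confluency was below 70% of agonist controls in both mask sets. The cells were RAW-Dual macrophages at 50,000 cells/well in DMEM on 384-well plates, dosed with 50 nL of library stock by pin tool, stimulated with a PRR agonist 1 h later, and kept at 37 °C, 5% CO2 for 20 hours. IRF and NF-κB reporter activity, as fold change over agonist-alone wells, came from supernatant read by QuantiLuc luminescence and QuantiBlue absorbance, respectively.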
# RAW-Dual [2] = test: NF-kB SEAP reporter activity, fold change vs agonist alone; cytotoxicity flag (confluency mask): cytotoxic (confluency <70% of control); library stock concentration (final ~1000-fold dilution): 10 mM; higher = enhanced NF-kB activity
# Procedure, shortened: as §1
# RAW-Dual [3] = test: NF-kB SEAP reporter activity, fold change vs agonist alone; cytotoxicity flag (confluency mask): not cytotoxic; library stock concentration (final ~1000-fold dilution): 10 mM; higher = enhanced NF-kB activity
# Procedure, shortened: as §1
# RAW-Dual [4] = test: NF-kB SEAP reporter activity, fold change vs agonist alone; cytotoxicity flag (confluency mask): not cytotoxic; library stock concentration (final ~1000-fold dilution): 2 mM; higher = enhanced NF-kB activity
# Procedure, shortened: as §1
# [5] = library stock concentration (final ~1000-fold dilution): 10 mM, cytotoxicity flag (confluency mask): cytotoxic (confluency <70% of control), agonist: Imiquimod (TLR7) […]
# [6] = library stock concentration (final ~1000-fold dilution): 10 mM, cytotoxicity flag (confluency mask): cytotoxic (confluency <70% of control), agonist: MPLA (TLR4) […]
# [7] = agonist: ODN 1826 (TLR9) 0.5 ug/mL
# [8] = agonist: Pam2CSK4 (TLR2/6) 0.1 ug/mL
# [9] = agonist: Pam3CSK4 (TLR2/1) 0.1 ug/mL
# [10] = library stock concentration (final ~1000-fold dilution): 10 mM, cytotoxicity flag (confluency mask): not cytotoxic, agonist: Imiquimod (TLR7) […]
# [11] = library stock concentration (final ~1000-fold dilution): 10 mM, cytotoxicity flag (confluency mask): not cytotoxic, agonist: MPLA (TLR4) […]
smiles,measurement,setting,value
CC(C)(C)c1cc(C=C(C#N)C#N)cc(C(C)(C)C)c1O,NF-kB SEAP reporter activity,RAW-Dual [1]; [5],1.7
same,NF-kB SEAP reporter activity,RAW-Dual [1]; [6],2.56
same,NF-kB SEAP reporter activity,RAW-Dual [2]; agonist: LPS (TLR4) 0.1 ug/mL,5.32
same,NF-kB SEAP reporter activity,RAW-Dual [2]; [7],1.32
same,NF-kB SEAP reporter activity,RAW-Dual [2]; [8],0.729
same,NF-kB SEAP reporter activity,RAW-Dual [2]; [9],1.48
CC(C)(C)c1cc(C=C(C#N)C#N)cc(Br)c1O,NF-kB SEAP reporter activity,RAW-Dual [1]; [5],2.04
same,NF-kB SEAP reporter activity,RAW-Dual [1]; [6],2.25
same,NF-kB SEAP reporter activity,RAW-Dual [2]; agonist: LPS (TLR4) 0.1 ug/mL,2.48
same,NF-kB SEAP reporter activity,RAW-Dual [2]; [7],1.29
same,NF-kB SEAP reporter activity,RAW-Dual [2]; [8],0.571
same,NF-kB SEAP reporter activity,RAW-Dual [2]; [9],0.667
N#CC(C#N)=Cc1ccc(O)c(O)c1,NF-kB SEAP reporter activity,RAW-Dual [1]; [10],0.89
same,NF-kB SEAP reporter activity,RAW-Dual [1]; [11],1.33
same,NF-kB SEAP reporter activity,RAW-Dual [3]; agonist: LPS (TLR4) 0.1 ug/mL,1.19
same,NF-kB SEAP reporter activity,RAW-Dual [3]; [7],0.619
same,NF-kB SEAP reporter activity,RAW-Dual [3]; [8],0.821
same,NF-kB SEAP reporter activity,RAW-Dual [3]; [9],0.937
CN1C(=O)C23CC4(C56CC78SSC(CO)(C(=O)N7C5Nc5ccccc56)N(C)C8=O)c5ccccc5NC4N2C(=O)C1(CO)SS3 (stereo not drawn),NF-kB SEAP reporter activity,RAW-Dual [1]; [5],0.117
same,NF-kB SEAP reporter activity,RAW-Dual [1]; [6],0.183
same,NF-kB SEAP reporter activity,RAW-Dual [2]; agonist: LPS (TLR4) 0.1 ug/mL,0.372
same,NF-kB SEAP reporter activity,RAW-Dual [2]; [7],0.141
same,NF-kB SEAP reporter activity,RAW-Dual [2]; [8],0.0829
same,NF-kB SEAP reporter activity,RAW-Dual [2]; [9],0.196
CCC1(O)C(=O)OCc2c1cc1n(c2=O)Cc2cc3ccccc3nc2-1 (stereo not drawn),NF-kB SEAP reporter activity,"RAW-Dual [1]; library stock concentration (final ~1000-fold dilution): 2 mM, cytotoxicity flag (confluency mask): not cytotoxic, agonist: Imiquimod (TLR7) […]",1.45
same,NF-kB SEAP reporter activity,"RAW-Dual [1]; library stock concentration (final ~1000-fold dilution): 2 mM, cytotoxicity flag (confluency mask): not cytotoxic, agonist: MPLA (TLR4) […]",1.83
same,NF-kB SEAP reporter activity,RAW-Dual [4]; agonist: LPS (TLR4) 0.1 ug/mL,4.12
same,NF-kB SEAP reporter activity,RAW-Dual [4]; [7],1.47
same,NF-kB SEAP reporter activity,RAW-Dual [4]; [8],1.05
same,NF-kB SEAP reporter activity,RAW-Dual [4]; [9],1.74
CCc1c2c(nc3ccccc13)-c1cc3c(c(=O)n1C2)COC(=O)C3(O)CC (stereo not drawn),NF-kB SEAP reporter activity,RAW-Dual [1]; [6],1.62
same,NF-kB SEAP reporter activity,RAW-Dual [2]; agonist: LPS (TLR4) 0.1 ug/mL,0.384
same,NF-kB SEAP reporter activity,RAW-Dual [2]; [7],2.29
same,NF-kB SEAP reporter activity,RAW-Dual [2]; [8],0.788
same,NF-kB SEAP reporter activity,RAW-Dual [2]; [9],0.641
C=CC1CN2CCC3(C(=O)Nc4ccccc43)C2CC1/C(=C\OC)C(=O)OC (stereo not drawn),NF-kB SEAP reporter activity,RAW-Dual [1]; [10],0.91
same,NF-kB SEAP reporter activity,RAW-Dual [1]; [11],1.1
same,NF-kB SEAP reporter activity,RAW-Dual [3]; agonist: LPS (TLR4) 0.1 ug/mL,0.951
same,NF-kB SEAP reporter activity,RAW-Dual [3]; [7],0.904
same,NF-kB SEAP reporter activity,RAW-Dual [3]; [8],0.882
same,NF-kB SEAP reporter activity,RAW-Dual [3]; [9],0.928
CC(=O)O.Cc1cc2c(C(C)C)c(O)c(O)c(C=O)c2c(O)c1-c1c(C)cc2c(C(C)C)c(O)c(O)c(C=O)c2c1O,NF-kB SEAP reporter activity,RAW-Dual [1]; [10],0.906
same,NF-kB SEAP reporter activity,RAW-Dual [1]; [11],0.963
same,NF-kB SEAP reporter activity,RAW-Dual [3]; agonist: LPS (TLR4) 0.1 ug/mL,3.69
same,NF-kB SEAP reporter activity,RAW-Dual [3]; [7],0.908
same,NF-kB SEAP reporter activity,RAW-Dual [3]; [8],1.15
same,NF-kB SEAP reporter activity,RAW-Dual [3]; [9],1.2
CC[C@H]1CN2CC[C@]3(C(=O)Nc4ccccc43)[C@@H]2C[C@@H]1/C(=C\OC)C(=O)OC,NF-kB SEAP reporter activity,RAW-Dual [1]; [10],0.86
same,NF-kB SEAP reporter activity,RAW-Dual [1]; [11],1.04
same,NF-kB SEAP reporter activity,RAW-Dual [3]; agonist: LPS (TLR4) 0.1 ug/mL,1.21
same,NF-kB SEAP reporter activity,RAW-Dual [3]; [7],1.05
same,NF-kB SEAP reporter activity,RAW-Dual [3]; [8],0.949
same,NF-kB SEAP reporter activity,RAW-Dual [3]; [9],1.03
COc1cc2c(c(OC)c1OC)-c1ccc(OC)c(=O)cc1C(NC(C)=O)CC2 (stereo not drawn),NF-kB SEAP reporter activity,RAW-Dual [1]; [10],2.62
same,NF-kB SEAP reporter activity,RAW-Dual [1]; [11],1.98
same,NF-kB SEAP reporter activity,RAW-Dual [3]; agonist: LPS (TLR4) 0.1 ug/mL,4.93
same,NF-kB SEAP reporter activity,RAW-Dual [3]; [7],3.47
same,NF-kB SEAP reporter activity,RAW-Dual [3]; [8],2.44
same,NF-kB SEAP reporter activity,RAW-Dual [3]; [9],2.52
CN1C2CCC1CC(OC(=O)C(CO)c1ccccc1)C2.CN1C2CCC1CC(OC(=O)C(CO)c1ccccc1)C2.O.O=S(=O)(O)O (stereo not drawn),NF-kB SEAP reporter activity,RAW-Dual [1]; [10],0.838
same,NF-kB SEAP reporter activity,RAW-Dual [1]; [11],0.986
same,NF-kB SEAP reporter activity,RAW-Dual [3]; agonist: LPS (TLR4) 0.1 ug/mL,0.923
same,NF-kB SEAP reporter activity,RAW-Dual [3]; [7],0.83
same,NF-kB SEAP reporter activity,RAW-Dual [3]; [8],0.79
same,NF-kB SEAP reporter activity,RAW-Dual [3]; [9],1.05
CC12CCC3C(CCC4=C(O)C(=O)CCC43C)C1CCC2=O (stereo not drawn),NF-kB SEAP reporter activity,RAW-Dual [1]; [10],0.986
same,NF-kB SEAP reporter activity,RAW-Dual [1]; [11],1.01
same,NF-kB SEAP reporter activity,RAW-Dual [3]; agonist: LPS (TLR4) 0.1 ug/mL,1.17
same,NF-kB SEAP reporter activity,RAW-Dual [3]; [7],1.21
same,NF-kB SEAP reporter activity,RAW-Dual [3]; [8],1.07
same,NF-kB SEAP reporter activity,RAW-Dual [3]; [9],1.23
Nc1ncnc2c1ccn2C1OC(CO)C(O)C1O (stereo not drawn),NF-kB SEAP reporter activity,RAW-Dual [1]; [5],0.147
same,NF-kB SEAP reporter activity,RAW-Dual [1]; [6],0.247
same,NF-kB SEAP reporter activity,RAW-Dual [2]; agonist: LPS (TLR4) 0.1 ug/mL,0.531
same,NF-kB SEAP reporter activity,RAW-Dual [2]; [7],0.19
same,NF-kB SEAP reporter activity,RAW-Dual [2]; [8],0.0753
same,NF-kB SEAP reporter activity,RAW-Dual [2]; [9],0.156
Cl.NCCc1ccc(S(=O)(=O)F)cc1,NF-kB SEAP reporter activity,RAW-Dual [1]; [10],1.07
same,NF-kB SEAP reporter activity,RAW-Dual [1]; [11],1.23
same,NF-kB SEAP reporter activity,RAW-Dual [3]; agonist: LPS (TLR4) 0.1 ug/mL,1.6
same,NF-kB SEAP reporter activity,RAW-Dual [3]; [7],1.01
same,NF-kB SEAP reporter activity,RAW-Dual [3]; [8],1.03
same,NF-kB SEAP reporter activity,RAW-Dual [3]; [9],1.9
